Hits are enriched below; roughly 0.9% of the tested compounds scored in any of these assays.
PPARg SRC2 recr: agonists of PPARg-SRC-2 recruitment, primary screen, biochemical, HTS. actives 0.34% (n = 200,000). activation, % at 8 µM. AID 1032, 2008. PPARgamma LBD-SRC-2 recruitment. Peroxisome proliferator-activated receptor gamma (Homo sapiens), P37231
SRC3 TRFRET art: TR-FRET detection interference compounds, artefact control for PPARgamma SRC-3 recruitment agonists, biochemical, TR-FRET ratio; AID 1048, 2008; actives 0.39% (n = 99,000); TR-FRET artefact counter-screen, PPARgamma/SRC-3 format; stronger effect = higher value; TR-FRET ratio at 8 µM; in the data active = TR-FRET ratio above about 2000
PPARg SRC-3 ag: PPARgamma agonists recruiting SRC-3 coactivator, primary screen, biochemical. Peroxisome proliferator-activated receptor gamma (Homo sapiens), P37231. biochemical PPARgamma/SRC-3 coactivator recruitment assay. activation, % at 8 µM. actives 0.26% (n = 200,000); in the data active = activation above about 23%
SRC1 TRFRET art: TR-FRET detection interference compounds, primary screen, artefact control for PPARgamma SRC-1 recruitment agonists, biochemical, TR-FRET emission ratio; TR-FRET detection artefact counter-screen; stronger effect = higher value; TR-FRET ratio at 8 µM; actives 0.34% (n = 99,000); AID 1051, 2008; in the data active = TR-FRET ratio above about 2300
TR-FRET SRC-2 ct: TR-FRET signal artefacts, primary screen, artefact control for PPARgamma SRC-2 agonist project, biochemical; TR-FRET ratio at 8 µM; TR-FRET artefact counter-screen; stronger effect = higher value; AID 1049, 2008; actives 0.4% (n = 200,000); in the data active = TR-FRET ratio above about 2000
PPARg SRC1 recr: PPARgamma agonists recruiting SRC-1 coactivator, primary screen, biochemical. Peroxisome proliferator-activated receptor gamma (Homo sapiens), P37231. PPARgamma-SRC-1 coactivator recruitment biochemical assay. activation, % at 8 µM. actives 0.41% (n = 200,000); in the data active = activation above about 19%
PPARg SRC2 conf: agonists of PPARgamma SRC-2 coactivator recruitment, confirmation, biochemical, HTS; activation, % at 8 µM; shares compounds with PPARg SRC-3 ag; biochemical SRC-2 recruitment by PPARgamma; actives 52% (n = 790); AID 1297, 2008
PPARg SRC1 conf: PPARgamma agonists recruiting SRC-1 coactivator, confirmation, biochemical. shares compounds with PPARg SRC-3 ag. PPARgamma–SRC-1 coactivator recruitment biochemical assay. activation, % at 8 µM. actives 43% (n = 790). AID 1300, 2008; in the data active = activation above about 20%
PPARg SRC3 ag: PPARgamma-driven SRC-3 coactivator recruitment agonists, confirmation, biochemical | biochemical PPARgamma-SRC-3 coactivator recruitment, agonist mode | actives 29% (n = 790) | activation, % at 8 µM | shares compounds with PPARg SRC-3 ag | AID 1301, 2008; in the data active = activation above about 24%
Of the large screens only hits and unclear results are named; the others gave an inactive call (follow-up assays come after a bar, where shown). Rule as the data show it, unless noted: active = activation above about 22%; inactive = the rest.

CCc1ccc(-n2c(SCC(=O)Nc3cccc(S(=O)(=O)NC4=NCCCCC4)c3)nc3ccccc3c2=O)cc1	none
COC(=O)CCS(=O)(=O)c1nc(-c2ccccc2)cc(C(F)(F)F)n1	PPARg SRC1 recr 21 (no result: SRC3 TRFRET art, SRC1 TRFRET art) | PPARg SRC2 conf inactive | PPARg SRC1 conf inactive | PPARg SRC3 ag inactive
N#CC1=C2SCN(Cc3ccccc3)CN2C(=O)CC1c1cccs1 (stereo not drawn)	PPARg SRC2 recr 23, PPARg SRC-3 ag 26, TR-FRET SRC-2 ct 2063 (no result: SRC3 TRFRET art, SRC1 TRFRET art) | PPARg SRC2 conf 23 | PPARg SRC1 conf inactive | PPARg SRC3 ag inactive
COc1cc(/C=C/C(=O)Nc2nc3ccc(S(=O)(=O)NC(C)C)cc3s2)cc(OC)c1OC	PPARg SRC2 recr 23 | PPARg SRC2 conf inactive | PPARg SRC1 conf inactive | PPARg SRC3 ag inactive
COc1ccc(CCn2c(C)cc(C(=O)CCl)c2C)cc1OC	none
CC1CCN(C(=O)c2cc(F)c(F)cc2Cl)CC1	none (no result: SRC3 TRFRET art, SRC1 TRFRET art)
O=C1CN(CC(=O)Nc2cccc(Cl)c2Cl)c2ccccc2N1	none
Oc1ccc(-c2n[nH]c(=S)n2Cc2ccco2)cc1	none (no result: SRC3 TRFRET art, SRC1 TRFRET art)
O=[N+]([O-])c1ccc2[nH]c(O)c(N=NC(=S)NCC3CCCO3)c2c1 (stereo not drawn)	none
CCCCNC(=O)CSc1nc2ccccc2n1S(=O)(=O)c1ccc(Cl)cc1	none
S=c1[nH]nc(-c2cc(-c3ccco3)[nH]n2)n1-c1ccccc1	PPARg SRC-3 ag 27 (no result: SRC3 TRFRET art, SRC1 TRFRET art) | PPARg SRC2 conf 23 | PPARg SRC1 conf inactive | PPARg SRC3 ag inactive
CCN(CC)c1ccc(/C=C2\NC(=O)NC2=O)cc1	PPARg SRC2 recr 25, SRC1 TRFRET art 2555 | PPARg SRC2 conf inactive | PPARg SRC1 conf inactive | PPARg SRC3 ag inactive
COc1cc2c(cc1OC)C1=NC(=O)CN1C(SCc1ccccc1C)=N2	PPARg SRC2 recr 27 (no result: SRC3 TRFRET art, SRC1 TRFRET art) | PPARg SRC2 conf 28 | PPARg SRC1 conf inactive | PPARg SRC3 ag inactive
O=C1N=c2ccccc2=C1c1sc(=S)n(NC(=O)c2cccc(O)c2)c1O	SRC3 TRFRET art 2060, PPARg SRC1 recr 22 | PPARg SRC2 conf 35 | PPARg SRC1 conf 27 | PPARg SRC3 ag inactive
Clc1ccc(-c2nnc3sc(-c4ccc(Br)o4)nn23)c(Cl)c1	PPARg SRC2 recr 22.9 (no result: SRC3 TRFRET art, SRC1 TRFRET art) | PPARg SRC2 conf inactive | PPARg SRC1 conf inactive | PPARg SRC3 ag inactive
CCCCCn1c(CN2CCN(C)CC2)nc2c1c(=O)n(C)c(=O)n2C	PPARg SRC-3 ag 26 (no result: SRC3 TRFRET art, SRC1 TRFRET art) | PPARg SRC2 conf inactive | PPARg SRC1 conf inactive | PPARg SRC3 ag inactive
COc1ccc(-c2oc3ncn4nc(COc5ccccc5)nc4c3c2-c2ccc(OC)cc2)cc1	none (no result: SRC3 TRFRET art, SRC1 TRFRET art)
O=C(CSc1nnc(-c2ccco2)n1-c1ccccc1)N1CCc2ccccc21	none (no result: SRC3 TRFRET art, SRC1 TRFRET art)
CCSc1nc2ccc(N3C(=O)C4C5C=CC(C5)C4C3=O)cc2s1 (stereo not drawn)	none
Cc1ccccc1C1C2=C(Nc3[nH]n(-c4ccccc4)c(=O)c31)c1ccccc1C2=O (stereo not drawn)	PPARg SRC-3 ag 35, PPARg SRC1 recr 23 | PPARg SRC2 conf 23 | PPARg SRC1 conf 30 | PPARg SRC3 ag 35
Cc1ccc(-c2csc3ncnc(SCc4ccc(C(=O)O)cc4)c23)cc1	none
C=CCSC(=S)NC1CCS(=O)(=O)C1 (stereo not drawn)	none
O=C(O)c1cc(-c2cccnc2)nc2ccc(Br)cc12	SRC3 TRFRET art 2133, SRC1 TRFRET art 2326, PPARg SRC1 recr 24.9 | PPARg SRC2 conf inactive | PPARg SRC1 conf inactive | PPARg SRC3 ag inactive

Source: PubChem BioAssay
